TDP1 block: TDP1 (human) enzyme inhibition; actives 0.28% (n = 350,000); recombinant TDP1, AlphaScreen DNA substrate cleavage; Q9NUW8; AID 485290; Potency, µM (top dose mostly 130 µM), for inactives: at the top dose activity change, negative = inhibition, most hits filed as inhibitors; note: potency is the fitted concentration of half-maximal effect; nearly all actives have a fitted effect of over 40% in size
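E. coli-derived human Tdp1, 1 nM final. Cpd preinc 15 min RT; substrate 15 nM final, 5 min RT; AS bead mix 10 ug/ml final, 10 min RT. Signal loss = tyrosine-FITC cleavage. No-enzyme wells = max signal.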
TDP1 cell noCPT: qHTS for Inhibitors of human tyrosyl-DNA phosphodiesterase 1 (TDP1): qHTS in cells in absence of CPT; Potency, µM (top dose mostly 46.2 µM), for inactives: at the top dose activity change, negative = growth inhibition, usual class: inhibitors; actives 15% (n = 420,000); DT40 Tdp1-/- hTDP1 cells, no CPT, ATP luminescence, 48 h; note: potency is the fitted concentration of half-maximal effect; nearly all actives have a fitted effect of over 55% in size
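Camptothecin absent (DMSO only). Human TDP1-complemented DT40 knockout cells, 400 cells/well, 37 °C for minimum 48 hr; ATP measured via CellTiter-Glo, 30 min dark incubation, luminescence.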
CtBP-E1A blk: CtBP/E1A binding inhibition | activity change, % (no concentration beside the values) | actives 0.49% (n = 340,000) | AlphaScreen GST-E1A/His-CtBP binding, 1536-well; stronger effect = lower value; in the data active = activity change below about -65%; inconclusive = mostly about -30% to -63%
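AlphaScreen with 125 nM GST-E1A and 125 nM His-CtBP (5X stocks) in Tris pH 8.0, 300 mM NaCl, BSA, Tween 20, TCEP. Compounds preincubated 2 h at 37 deg C, then glutathione donor/nickel acceptor beads added for 1 h at 37 deg C in dark.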
DT40 TDP1 CPT: growth inhibition of DT40 Tdp1-/-;hTDP1 cells with camptothecin (screen for TDP1 inhibitors); chicken DT40 Tdp1-/-;hTDP1 cells + 20 nM CPT, ATP luminescence, 48 h; Potency, µM (series often up to 46.2 µM), inactives show top-dose activity change, negative = growth inhibition, most hits filed as inhibitors; actives 12% (n = 420,000); AID 686979; note: potency is the fitted concentration of half-maximal effect; nearly all actives have a fitted effect of over 55% in size
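Cell growth measured by CellTiter-Glo luminescence after a minimum 48 h, 37 C compound exposure with 20 nM CPT in Tdp1-knockout DT40 cells stably expressing hTDP1, seeded 400/well; qHTS titration format.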
Six1-Eya2 inh: inhibitors of human Six1/Eya2 interaction; Q15475+O00167; AlphaScreen GST-Six1/His-Eya2 binding, biochemical; stronger effect = lower value; activity change, % (concentration not given with the values); actives 0.56% (n = 360,000); AID 651725; in the data active = activity change below about -65%; inconclusive = mostly about -30% to -63%
Target sequence (O00167 whole entry, looked up): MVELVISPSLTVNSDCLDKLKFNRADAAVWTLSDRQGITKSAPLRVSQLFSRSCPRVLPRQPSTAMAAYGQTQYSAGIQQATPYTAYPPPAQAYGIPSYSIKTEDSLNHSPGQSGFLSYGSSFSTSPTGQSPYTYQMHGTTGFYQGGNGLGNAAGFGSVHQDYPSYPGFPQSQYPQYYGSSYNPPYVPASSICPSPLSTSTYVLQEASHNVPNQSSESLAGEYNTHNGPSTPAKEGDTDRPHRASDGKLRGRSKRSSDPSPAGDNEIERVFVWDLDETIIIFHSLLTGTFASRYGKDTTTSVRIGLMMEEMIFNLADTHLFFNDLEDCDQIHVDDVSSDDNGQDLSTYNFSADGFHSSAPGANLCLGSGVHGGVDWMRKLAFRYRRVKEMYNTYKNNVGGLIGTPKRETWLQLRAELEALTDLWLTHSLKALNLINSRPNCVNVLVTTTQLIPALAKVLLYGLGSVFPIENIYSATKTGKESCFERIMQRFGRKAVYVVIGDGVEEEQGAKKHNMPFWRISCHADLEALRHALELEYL
Target sequence (Q15475 whole entry, looked up): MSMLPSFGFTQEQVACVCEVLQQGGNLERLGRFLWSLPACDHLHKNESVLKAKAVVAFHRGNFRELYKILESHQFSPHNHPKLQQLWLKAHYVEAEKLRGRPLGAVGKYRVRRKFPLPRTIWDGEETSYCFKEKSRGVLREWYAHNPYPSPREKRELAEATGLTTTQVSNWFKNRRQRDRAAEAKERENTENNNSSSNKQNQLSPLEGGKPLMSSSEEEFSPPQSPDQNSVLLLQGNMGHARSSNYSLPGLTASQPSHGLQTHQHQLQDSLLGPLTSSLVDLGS
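Homogeneous AlphaScreen proximity assay pairing GST-Six1 with His-tagged Eya2 (added as 5X mix: 250 nM and 500 nM) in 50 mM Tris pH 8.0, 300 mM NaCl, 1 mM TCEP. Glutathione donor and nickel acceptor beads; 1 h, 37 °C, dark.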
IL-1B inflam inh: blocks inflammasome-driven IL-1 beta release; actives 4.7% (n = 360,000); THP-1 LPS/ATP IL-1B secretion, AlphaLISA, 16 h; stronger effect = lower value; activity change, % at 57.5 µM; AID 743279; in the data active = activity change below about -50%; inconclusive = mostly about -30% to -49%
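THP-1 cells pretreated 1 hr with compounds (up to 57.5 uM final), then stimulated with LPS (250 ng/mL final) plus ATP (1.25 mM final); secreted IL-1B measured by AlphaLISA after 16 hr, decreased signal indicating inhibition.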
Starred values were filed as active, the others as inactive; u = inconclusive; x = no result shown; [ ] = remark or other dose. Compounds with a hit are over-represented: about 18% of the library has one in this group of screens. Unless noted, calls come from the whole dose curve; as a rule, active = well fitted curve in the direction sought with a large enough effect; inconclusive = small, poorly fitted or top-dose-only effect, or another doubt; inactive = no such curve, though single readings can be large; an effect the other way counts as inactive or inconclusive. % is set by controls: 0 for no effect and ±100 for the full control effect.

SMILES	TDP1 block	TDP1 cell noCPT	CtBP-E1A blk	DT40 TDP1 CPT	Six1-Eya2 inh	IL-1B inflam inh
COC(=O)[C@]12CCCCC=C1N(Cc1ccc(Cl)cc1Cl)C(=O)[C@H](CC(=O)NCC13CC4CC(CC(C4)C1)C3)C2	x	-18%	4	2%	-2	24
COCCNC(=O)c1ccc(C(=O)NCCOC)s1	0%	-5%	3	-15%	3	-1
CC(C)(C)C1CCN2CCC[C@](c3ccccc3)(C1)[C@@]21CO1 (stereo not given in full)	x	u	1	u	-8	u
CCOCCCN(Cc1ccco1)C(=O)c1cc2c(s1)-c1c(C)cccc1OC2	x	23µM*	x	u	x	x
COc1cccc(C(O)c2nc(-c3ccccc3C)cs2)c1 (stereo not given)	x	18µM*	0	u	7	22
CC(C)CCNC1=CC(=O)CC(c2ccccc2)C1 (stereo not given)	1%	u	2	u	11	8
Cc1cc(C)c(C#N)c(OCc2ccc(Cl)nc2)n1	x	-16%	4	-2%	8	23
O=C(Cn1ccn(-c2cccc(Cl)c2)c(=O)c1=O)NCCc1ccccc1	-3%	0%	x	1%	x	x
CCc1ccccc1NC(=O)c1ccc2c(SCC(=O)O)c3c(nc2c1)CCC3	6%	-17%	x	22%	x	x
COc1cc(OC)c(/C=C/c2ccc3ccccc3n2)c(OC)c1	x	0.1µM*	x	0.1µM*	x	x
COC(=O)CN1C(=O)C(O)(CC(=O)c2ccccc2)c2ccccc21 (stereo not given)	2%	u	0	u	7	-2
CCOc1ccc(Nc2c(S(=O)(=O)c3ccccc3)cnc3ccc(F)cc23)cc1	4%	u	x	u	x	x
Nc1nncn1C(=O)c1c(Cl)cccc1Cl	4%	-9%	-5	13%	-1	5
O=C(c1ccccc1)N1N=C(c2ccc(F)cc2)CC1(O)C(F)(F)F (stereo not given)	x	u	x	-17%	0	-4
Cc1ccc(SCCC(=O)N2CCN(S(=O)(=O)c3ccccc3)CC2)cc1	1%	u	9	u	-6	-5
Cc1ccc(NC(=O)c2cc(-c3cccs3)nc3ccccc23)nc1	3%	13µM*	22	23µM*	1	u
CCN(CC)C(=O)[C@H]1C[C@H](CC(=O)NCCc2ccccn2)C(=O)N2CCc3c([nH]c4cc(-c5ccco5)ccc34)[C@]12C	2%[56.1 µM]	u	-6	18µM*	-19	4
CCOC(=O)c1ccc(N2C(=O)c3n[nH]c(-c4ccco4)c3C2c2ccc(F)cc2)cc1 (stereo not given)	5%	23µM*	x	23µM*	x	x
COc1ccc(OC)c(NC(=O)C2CCCN2C(=O)C2CCC(C)CC2)c1 (stereo not given)	4%	13µM*	-2	u	0	55
O=C(OCC(=O)N1CCOCC1)C(c1ccccc1)c1ccccc1	-1%	4%	3	10%	6	10
COc1ccc(N(C)C(=O)c2cn(CC(C)C)c(=O)c3cc(OC)c(OC)cc23)c(OC)c1	x	-26%	-1	u	-2	-28
CCOc1ccc(-c2nc(CSCC(=O)NC3CCN(Cc4ccccc4)CC3)c(C)o2)cc1	x	u	-2	23µM*	-10	-21
O=C(O)c1ccccc1C(=O)NC1CCCc2ccccc21 (stereo not given)	x	-2%	2	-5%	6	-2
CC1(Cc2ccccc2OC(F)(F)F)C(=O)Nc2c(Cl)ccc(Cl)c21 (stereo not given)	x	23µM*	3	16µM*	0	22
